# According to PubChem BioAssay AID504329 (Southern Research Specialized Biocontainment Screening …, 2011):
# Hit rate of the full screen: of about 340,000 compounds, about 1,000 (0.29%) were called active. Cut-off read from the data, not from the text of the source: inconclusive = inhibition above about 27% without an active follow-up result; inactive = below that. Not all results are given here. Results with a measured potency or affinity are listed apart.
# Experiment: H1N1 influenza NS1A inhibitors, functional cell based assay (AID 504329)
# Settings: percent inhibition, at 12.5 µM, hits give high values
row,SMILES,inhibition
1,COc1ccc(NC(=O)COC(=O)c2ccc3ccccc3n2)cc1,-0.01% (inactive)
2,CCN(CC)c1ccc(NC(=O)COC(=O)c2ccc3ccccc3n2)cc1,17.3% (inactive)
3,O=C(Nc1ccn(CCCNCc2ccccc2)c(=O)n1)OCc1ccccc1,-1.35% (inactive)
4,COc1cc(CN2CC=C(c3ccc(F)cc3)CC2)cc(OC)c1,-3.66% (inactive)
5,CCN(CC)c1ccc(CN2CC=C(c3ccc(F)cc3)CC2)cc1,23.1% (inactive)
6,N[C@@H](Cc1ccc(O)cc1)c1nnc([C@H](CO)NC(=O)C2CCNCC2)o1,-21.5% (inactive)
7,COc1ccccc1C=NNC(=O)c1ccccc1OCCOc1ccccc1,-1.44% (inactive)
8,COc1ccc(CCc2nnc(N)s2)cc1OC,-1.61% (inactive)
9,CCOC(=O)c1cc(-c2ccc(Cl)s2)[nH]n1,0.06% (inactive)
10,O=C1NC(=O)N(Cc2ccco2)C(=O)/C1=C/C=C/c1ccco1,-3.06% (inactive)
11,CCN(CC)c1ccc(/C=C2/C(=O)NC(=O)N(Cc3ccco3)C2=O)cc1,7.25% (inactive)
12,NC(=O)C1CCN(/C=C2\C(=O)NC(=O)N(Cc3ccco3)C2=O)CC1,-5.38% (inactive)
13,Cn1cccc1/C=C1\C(=O)NC(=O)N(Cc2ccco2)C1=O,3.7% (inactive)
14,COC(=O)c1ccc(NC(=O)CNS(=O)(=O)c2cccs2)cc1,1.39% (inactive)
15,COc1ccc(C(=O)N/N=C/c2ccccn2)cc1OC,0.68% (inactive)
16,COc1ccc(C(=O)N/N=C(\C)CC(=O)Nc2ccccn2)cc1OC,1.35% (inactive)
17,COc1cc(C(=O)N/N=C(\c2ccccc2)c2ccccn2)cc(OC)c1OC,8.37% (inactive)
18,COc1cc(NC(=O)c2ccccn2)cc(OC)c1OC,-8.83% (inactive)
19,COc1ccc(NC(=S)N2CCN(Cc3ccccc3)CC2)c(OC)c1,-3.28% (inactive)
20,Fc1cccc(-c2oncc2-c2nnnn2-c2ccc(Cl)cc2)c1,12.9% (inactive)
21,CCOC(=O)c1ccc(NC(=O)CCNS(=O)(=O)c2cc(Br)cnc2N)cc1,1.26% (inactive)
22,O=C1C(Cl)=C(N2CCC(C(=O)O)CC2)C(=O)c2ccccc21,0.19% (inactive)
23,CN1CCN(C2=C(Cl)C(=O)c3ccccc3C2=O)CC1,-8.61% (inactive)
24,C[C@H](CO)N1C[C@H](C)[C@H](CN(C)Cc2ccccc2)Oc2c(NC(=O)Nc3ccc(F)cc3)cccc2C1=O,-3.95% (inactive)
25,Cc1ccc(C(=O)OCC(=O)c2ccc(Cl)s2)s1,1.17% (inactive)

row,SMILES,inhibition
1,CC1(C)CC(NC(=O)C23CCC(C)(C2Br)C3(C)C)CC(C)(C)N1 (stereo not drawn),-5.71% (inactive)
2,CCN1C(=O)/C(=C/C=C2/Sc3ccc4ccccc4c3N2CCO)SC1=S,-5.98% (inactive)
3,CCN1C(c2ccccc2)=C(c2ccccc2)S/C1=C\C=C1/SC(=S)N(C)C1=O,15.8% (inactive)
4,CCCCCC/C=C/c1ccc(OC)c([C@H]2[C@H]3C=CC[C@@H](C)[C@@H]3C(=O)N2Cc2ccccc2)c1,6.03% (inactive)
5,CCN1/C(=C/c2ccc3cc(C)ccc3[n+]2CC)Sc2cc(C)ccc21,19.4% (inactive)
6,CCN1/C(=C\c2ccc3ccccc3[n+]2CC)Sc2cc(C)ccc21,11.8% (inactive)
7,Cc1cc(C)nc(NS(=O)(=O)c2ccc(NS(=O)(=O)c3ccc(C#N)cc3)cc2)n1,-5.4% (inactive)
8,COC(=O)CNC(=O)CN(c1ccc(OC)cc1OC)S(=O)(=O)c1ccccc1,-1.66% (inactive)
9,Cc1cccc(NC(=O)Cn2c(O)c(N=NC(=O)c3ccncc3)c3ccccc32)c1,-15.6% (inactive)
10,CN1CCc2c(sc3c2C(=O)NC(c2cccs2)N3)C1 (stereo not drawn),1.19% (inactive)
11,O=C1NC(c2cccs2)Nc2sc3c(c21)CCCC3 (stereo not drawn),3.69% (inactive)
12,CN1CCc2c(sc3c2C(=O)NC(c2ccccc2)N3)C1 (stereo not drawn),-3.09% (inactive)
13,O=C1NC(c2ccncc2)Nc2sc3c(c21)CCCC3 (stereo not drawn),2.95% (inactive)
14,CN1C(=O)/C(=C2\SC(N3CCCCCC3)=NC2=O)c2ccccc21,20.3% (inactive)
15,CCN1C(=O)/C(=C2\SC(N3CCOCC3)=NC2=O)c2ccccc21,23.1% (inactive)
16,CCN1C(=O)/C(=C2\SC(N3CCCCC3)=NC2=O)c2ccccc21,14.1% (inactive)
17,CCCCN1C(=O)/C(=C2\SC(N3CCOCC3)=NC2=O)c2ccccc21,8.19% (inactive)
18,COC(=O)c1sccc1NC(=O)c1ccc(Br)o1,3.08% (inactive)
19,Cc1nc2ccccc2c(=O)n1NC(=O)c1cc(Br)ccc1Cl,3.26% (inactive)
20,CCOC(=O)c1c(NC(=O)CNCCO)sc(C)c1C,-0.57% (inactive)
21,CN(CCCNC(=O)c1cc2c(=O)[nH]c3ccccc3c2n1C)Cc1ccccc1,-0.58% (inactive)
22,CCN1CCN(C(=O)c2cc(-c3ccc(Cl)s3)nc3ccccc23)CC1,-3.92% (inactive)
23,COc1cc(C(=O)OCC(=O)NC(=O)c2cccn2C)ccc1OC(F)F,5.75% (inactive)
24,COc1ccc(Oc2ccccc2/C=N/O)cc1,-9.31% (inactive)
25,COc1ccc2nc(-c3ccccn3)[nH]c2c1,-6.69% (inactive)

row,SMILES,inhibition
1,CC(C)(C)c1cc(=O)[nH]c(SCc2ccccc2)n1,-17.8% (inactive)
2,Cn1nc(C(F)(F)F)c(CO)c1Sc1ccc(F)cc1,5.51% (inactive)
3,CN(C)c1ccc(/C=C/c2nc3ccccc3c(=O)[nH]2)cc1,-10.6% (inactive)
4,CC[n+]1c(SC)ccc2cc(OC)ccc21,-5.15% (inactive)
5,CN(CCCS(=O)(=O)[O-])c1ccc(/C=C/c2ccc3ccccc3[n+]2C)cc1,-6.52% (inactive)
6,C[n+]1c(/C=C/c2ccc3c(c2)OCO3)ccc2ccccc21,8.1% (inactive)
7,CC[n+]1cc(C)ccc1/C=C/c1ccc(N(C)C)cc1,-3.01% (inactive)
8,CC[n+]1c(/C=C/c2ccc(OC)c(OC)c2)ccc2ccccc21,3.91% (inactive)
9,CN(C)c1ccc(/C=C/c2ccc3ccccc3n2)cc1,-37.5% (inactive)
10,CC[n+]1c(/C=C/c2ccc(OC(C)=O)c(OC)c2)ccc2ccccc21,18.9% (inactive)
11,O=C(Nc1nc2ccccc2[nH]1)NC1CCCCC1,-9.13% (inactive)
12,O=C(N/C=N/OCc1ccc(Cl)cc1Cl)NOCc1c(Cl)cccc1Cl,-13.6% (inactive)
13,Cc1ccc(S(=O)(=O)NCC(c2ccc3c(c2)OCO3)N2CCN(c3ccccc3)CC2)cc1 (stereo not drawn),-19.9% (inactive)
14,Cc1[nH]c(C)c(S(=O)(=O)NCc2ccccc2Cl)c1C(=O)N1CCCC1,9.96% (inactive)
15,c1csc(C(c2nnnn2C2CCCC2)N2CCOCC2)c1 (stereo not drawn),5.59% (inactive)
16,O=C(CCNC(=O)c1ccccc1Cl)Nc1ccccc1N1CCCC1,-8.83% (inactive)
17,O=C(NCCN1CCOCC1)c1noc2c1CCc1ccccc1-2,1.97% (inactive)
18,CCCCCN1C(=O)Cn2c(nc3ccccc3c2=O)C1C (stereo not drawn),4.12% (inactive)
19,Cc1noc(/C=C/N(C)C)c1S(=O)(=O)N1CCN(c2ccc(F)cc2)CC1,4.41% (inactive)
20,CC[n+]1ccccc1/C=C/c1ccc(N(C)C)cc1,8% (inactive)
21,CN(C)c1ccc(/C=C/c2cc[n+](C)c3ccccc23)cc1,58.9% (inactive)
22,COC(=O)c1ccc(CNC(=O)c2sccc2-c2ccccc2)cc1,4.96% (inactive)
23,COc1ccc2[nH]c3c(=O)n4c(nc3c2c1)SCC4,-0.07% (inactive)
24,CCCCc1ccc(NS(=O)(=O)c2cccc(C(=O)N3CCNC(=O)C3)c2)cc1,0.4% (inactive)
25,Clc1ccc2c(NNc3ccccc3Cl)ccnc2c1,6.7% (inactive)

row,SMILES,inhibition
1,Oc1ccc(Nc2ccnc3cc(Cl)ccc23)cc1,3.37% (inactive)
2,N/C(=N\N=C\c1ccc2c(c1)OCO2)SC1CC(=O)N(c2ccc(C(=O)O)cc2)C1=O (stereo not drawn),1.14% (inactive)
3,Cc1ccc(Nc2nc(N3CCOCC3)c3ccccc3n2)cc1,5.53% (inactive)
4,Fc1ccc(Nc2nc(N3CCOCC3)c3ccccc3n2)cc1,4.75% (inactive)
5,CCCOc1ccc(C(=O)NCCN2CCOCC2)cc1,-8.97% (inactive)
6,O=C1C2C3CCCC3=C3CCCC3C2C(=O)N1c1ccc(F)cc1 (stereo not drawn),-3.36% (inactive)
7,CCOc1ccc(NS(=O)(=O)c2ccc(-c3cnc(C4CC4)o3)cc2)cc1,-5.05% (inactive)
8,CCSc1nnc(CNc2ccc(C)cc2)n1C,-3.37% (inactive)
9,Oc1ccc(/C=N/N(Cc2ccccc2)c2ccccc2)c(O)c1O,19.2% (inactive)
10,Oc1ccc(/C=N/N(c2ccccc2)c2ccccc2)cc1O,1.06% (inactive)
11,COc1ccc(CCC(=O)N(C)CC(=O)Nc2cc(C)ccc2C)cc1,-11.1% (inactive)
12,CC(C)OC(=O)c1cc(NC(=O)C2C3C=CC(O3)C2C(=O)O)cc(C(=O)OC(C)C)c1 (stereo not drawn),6.16% (inactive)
13,O=C1[C@H]2[C@@H](C(=O)N1c1cccc3ccccc13)C1(C(=O)c3ccccc3C1=O)N1CCC[C@@H]21,-0.49% (inactive)
14,COc1nc(C)nc(NC(=O)NS(=O)(=O)c2ccccc2Cl)n1,-15.1% (inactive)
15,COc1cc(OC)nc(NC(=O)NS(=O)(=O)c2ccccc2Cl)n1,-10.9% (inactive)
16,CCc1ccc(/C(C)=N/NC(=O)c2ccccn2)cc1,-11.6% (inactive)
17,O=C(NCCNC(=O)c1ccccc1F)c1ccccn1,-7.82% (inactive)
18,C/C(=N\NC(=O)c1cccc(Br)c1)c1cccnc1,0.75% (inactive)
19,C/C(=N\NC(=O)c1cccc2ccccc12)c1cccs1,-0.84% (inactive)
20,C/C(=N\NC(=O)c1cccc2ccccc12)c1cccnc1,-8.98% (inactive)
21,C/C(=N/NC(=O)c1ccccn1)c1ccc(O)cc1,-1.61% (inactive)
22,C/C(=N\NC(=O)c1ccccc1)c1cccc(Br)c1,3.22% (inactive)
23,C/C(=N\NC(=O)c1ccccc1OCc1ccc(F)cc1)c1ccccn1,-7.95% (inactive)
